Data published in PubChem BioAssay (EPA / NIEHS).
Some structures have more than one record in an assay (separate samples or runs), and their calls can disagree. Active and inactive are the calls of the source. Rule for the calls: active = hit-call score of the fitted dose curve at least 0.9, where 1 is the maximum; inactive = score below 0.9.

Tests used:
[1] = read-out: Interleukin-1 alpha (IL1a), IL1A (gene 3552); assay: BSK_KF3CT_IL1a: BioMAP Diversity Plus: KF3CT Assay for Interleukin-1 alpha (IL1a) Biomarker Activity (AID 2283070); details: primary human keratinocytes with fibroblasts; actives raise or lower the signal
In short: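 Human keratinocyte plus foreskin fibroblast primary co-culture, sampled 24 h after chemical dosing. IL-1a measured by ELISA; responses fitted bidirectionally against DMSO baseline (negative control), so gain or loss of signal both count.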

[2] = read-out: TIMP metallopeptidase inhibitor 2 (TIMP2), TIMP2 (gene 7077); assay: BSK_KF3CT_TIMP2: BioMAP Diversity Plus: KF3CT Assay for TIMP metallopeptidase inhibitor 2 (TIMP2) Biomarker Activity (AID 2283071); details: primary human keratinocytes with fibroblasts; actives raise or lower the signal
In short: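 Keratinocyte–fibroblast co-culture, 24 h exposure; TIMP-2 ELISA, DMSO-normalised bidirectional fit. Parallel SRB (0.1%, TCA-fixed, 560 nm) total-protein staining gauges cytotoxicity.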

[3] = read-out: C-C motif chemokine 2 (Homo sapiens) (UniProt P13500); assay: BSK_KF3CT_MCP1: BioMAP Diversity Plus: KF3CT Assay for Monocyte Chemoattractant Protein 1 (MCP1/CCL2) Biomarker Activity (AID 2283073); details: primary human keratinocytes with fibroblasts; actives raise or lower the signal
In short: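 Human keratinocyte plus foreskin fibroblast primary co-culture exposed to chemical for 24 h. MCP-1 levels measured by ELISA. Bidirectional curve fitting relative to DMSO negative control as baseline.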

[4] = read-out: Matrix Metallopeptidase 9 (MMP9), MMP9 (gene 4318); assay: BSK_KF3CT_MMP9: BioMAP Diversity Plus: KF3CT Assay for Matrix Metallopeptidase 9 (MMP9) Biomarker Activity (AID 2283074); details: primary human keratinocytes with fibroblasts; actives raise or lower the signal;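 for AC50: MMP9 protein level quantified by ELISA in the co-culture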
In short: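 Keratinocyte plus foreskin fibroblast human primary skin co-culture was dosed with chemical and MMP-9 was quantified by ELISA 24 h later. Bidirectional curve fitting used DMSO as negative control and activity baseline.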

[5] = read-out: urokinase plasminogen activator (uPA), PLAU (gene 5328); assay: BSK_KF3CT_uPA: BioMAP Diversity Plus: KF3CT Assay for urokinase plasminogen activator (uPA) Biomarker Activity (AID 2283075); details: primary human keratinocytes with fibroblasts; actives raise or lower the signal
In short: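 Human keratinocyte plus foreskin fibroblast primary co-culture exposed to chemical for 24 h. uPA levels were quantified by ELISA, and activity was fitted bidirectionally against a DMSO negative-control baseline.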

CD40, CD40 (gene 958) [6] = assay: BSK_LPS_CD40: BioMAP Diversity Plus: LPS Assay for CD40 Biomarker Activity (AID 2283076); details: primary human HUVEC with PBMC; actives raise or lower the signal
In short: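 Primary human umbilical vein endothelial cells co-cultured with peripheral blood mononuclear cells, LPS-stimulated, were dosed with chemical and read 24 h later. CD40 levels were measured by ELISA and fitted bidirectionally against DMSO as negative control and baseline.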

[7] = read-out: E-selectin (Homo sapiens) (UniProt P16581); assay: BSK_LPS_Eselectin: BioMAP Diversity Plus: LPS Assay for Eselectin Biomarker Activity (AID 2283077); details: primary human HUVEC with PBMC; actives raise or lower the signal
In short: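 Human umbilical vein endothelial cells co-cultured with peripheral blood mononuclear cells under LPS stimulation; E-selectin measured by ELISA 24 h after chemical dosing. Activity fitted bidirectionally against DMSO as negative control and baseline.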

[8] = read-out: Interleukin-8 (IL8), CXCL8 (gene 3576); assay: BSK_LPS_IL8: BioMAP Diversity Plus: LPS Assay for Interleukin-8 (IL8) Biomarker Activity (AID 2283078); details: primary human HUVEC with PBMC; actives raise or lower the signal
In short: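 Human umbilical vein endothelial cells co-cultured with PBMC were stimulated with LPS; IL-8 levels were measured by ELISA 24 h after chemical dosing. Activity was fitted bidirectionally against DMSO as negative control and baseline.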

[9] = BSK_LPS_SRB: Viability Assessment in the BioMAP Diversity Plus: LPS Assay (AID 2283079); details: primary human HUVEC with PBMC;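 note: total protein by sulforhodamine B absorbance as a cytotoxicity measure; measured one day after compound addition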
In short: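 Human umbilical vein endothelial cells co-cultured with PBMC (LPS system) were dosed for 24 h. Total protein was stained with 0.1% sulforhodamine B after 10% TCA fixation, read at 560 nm, and fitted bidirectionally against DMSO baseline.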

[10] = read-out: Interleukin-1 alpha (IL1a), IL1A (gene 3552); assay: BSK_LPS_IL1a: BioMAP Diversity Plus: LPS Assay for Interleukin-1 alpha (IL1a) Biomarker Activity (AID 2283080); details: primary human HUVEC with PBMC; actives raise or lower the signal
In short: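 Human umbilical vein endothelial cells co-cultured with peripheral blood mononuclear cells were LPS-stimulated and exposed to test chemicals for 24 h. IL-1 alpha was quantified by ELISA, with bidirectional curve fitting against DMSO as the negative control and baseline.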

[11] = read-out: Monocyte Chemoattractant Protein-1 (MCP1), CCL2 (gene 6347); assay: BSK_LPS_MCP1: BioMAP Diversity Plus: LPS Assay for Monocyte Chemoattractant Protein-1 (MCP1) Biomarker Activity (AID 2283081); details: primary human HUVEC with PBMC; actives raise or lower the signal;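 for AC50: secreted MCP-1 protein quantified by ELISA in culture supernatant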
In short: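 HUVEC plus PBMC co-culture (human primary cells, LPS system) exposed to test chemical for 24 h; MCP-1 measured by ELISA. Bidirectional curve fitting against DMSO baseline; parallel SRB total-protein staining flags overt cytotoxicity.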

[12] = BSK_LPS_PGE2: BioMAP Diversity Plus: LPS Assay for Prostaglandin E2 (PGE2) Biomarker Activity (AID 2283082); details: primary human HUVEC with PBMC; actives raise or lower the signal;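 for AC50: secreted prostaglandin E2 measured by ELISA in LPS-stimulated co-culture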
In short: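 Endpoint derived from bidirectional curve fitting versus DMSO of ELISA-measured PGE2 in LPS-stimulated human primary vascular co-culture (HUVEC with PBMC) harvested at 24 h.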

[13] = read-out: Macrophage colony-stimulating factor (MCSF), CSF1 (gene 1435); assay: BSK_LPS_MCSF: BioMAP Diversity Plus: LPS Assay for Macrophage colony-stimulating factor (MCSF) Biomarker Activity (AID 2283083); details: primary human HUVEC with PBMC; actives raise or lower the signal
In short: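 Human umbilical vein endothelial cells co-cultured with peripheral blood mononuclear cells were exposed to compound for 24 h. M-CSF levels were measured by ELISA, and bidirectional curve fitting used DMSO as the negative control and baseline.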

[14] = read-out: Tissue Factor, F3 (gene 2152); assay: BSK_LPS_TissueFactor: BioMAP Diversity Plus: LPS Assay for Tissue Factor Biomarker Activity (AID 2283084); details: primary human HUVEC with PBMC; actives raise or lower the signal
In short: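 Human umbilical vein endothelial cells co-cultured with peripheral blood mononuclear cells were dosed and stimulated with LPS. Cell-surface CD142 was quantified by ELISA at 24 h. Activity was fitted bidirectionally against DMSO baseline.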

[15] = read-out: Tumor necrosis factor (Homo sapiens) (UniProt P01375); assay: BSK_LPS_TNFa: BioMAP Diversity Plus: LPS Assay for Tumour Necrosis Factor alpha (TNFa) Biomarker Activity (AID 2283085); details: primary human HUVEC with PBMC; actives raise or lower the signal;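 for AC50: TNFa protein level quantified by ELISA in the co-culture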
In short: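 Primary human vascular co-culture of HUVEC and PBMC; TNFa ELISA 24 h after treatment, analysed as increase or decrease relative to DMSO control.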

[16] = read-out: Vascular cell adhesion molecule 1 (VCAM1), VCAM1 (gene 7412); assay: BSK_LPS_VCAM1: BioMAP Diversity Plus: LPS Assay for Vascular cell adhesion molecule 1 (VCAM1) Biomarker Activity (AID 2283086); details: primary human HUVEC with PBMC; actives raise or lower the signal
In short: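 Primary human vascular co-culture (umbilical vein endothelium plus PBMC) stimulated with LPS received chemical; 24 h later VCAM-1 was read by ELISA. Overt cytotoxicity was assessed by sulforhodamine B staining of parallel cultures at the same time point.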

CD38, CD38 (gene 952) = assay: BSK_SAg_CD38: BioMAP Diversity Plus: SAg Assay for CD38 Biomarker Activity (AID 2283087); details: primary human HUVEC with PBMC; actives raise or lower the signal
In short: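 Fluorescence ELISA of cell-surface CD38 served as the read-out, with either increase or decrease fitted against DMSO controls. Cells were a human umbilical vein endothelium plus PBMC co-culture under SEB/TSST-1 stimulation, measured 24 h after dosing.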

CD40, CD40 (gene 958) [17] = assay: BSK_SAg_CD40: BioMAP Diversity Plus: SAg Assay for CD40 Biomarker Activity (AID 2283088); details: primary human HUVEC with PBMC; actives raise or lower the signal
In short: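 Human umbilical vein endothelial cells co-cultured with PBMC; CD40 levels measured by ELISA with fluorescence read-out 24 h after chemical dosing. Gain or loss of signal fitted bidirectionally against DMSO baseline.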

CD69, CD69 (gene 969) = assay: BSK_SAg_CD69: BioMAP Diversity Plus: SAg Assay for CD69 Biomarker Activity (AID 2283089); details: primary human HUVEC with PBMC; actives raise or lower the signal;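 for AC50: cell surface CD69 protein quantified by ELISA with fluorescence detection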
In short: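 ELISA, fluorescence read-out: CD69 on human umbilical vein endothelial cell + PBMC co-culture, 24 h post-dosing. Gain or loss of signal fitted bidirectionally against DMSO baseline.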

[18] = read-out: Transforming growth factor beta 1 (TGFb1), TGFB1 (gene 7040); assay: BSK_KF3CT_TGFb1: BioMAP Diversity Plus: KF3CT Assay for Transforming growth factor beta 1 (TGFb1) Biomarker Activity (AID 2283072); details: primary human keratinocytes with fibroblasts; actives raise or lower the signal
In short: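 Signal changes in either direction, relative to DMSO, define activity here. TGF-b1 is read by ELISA from a human keratinocyte-fibroblast co-culture 24 h post-dose.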

Measured: AC50

Chain of Tumor necrosis factor (Homo sapiens) (P01375 whole entry, looked up): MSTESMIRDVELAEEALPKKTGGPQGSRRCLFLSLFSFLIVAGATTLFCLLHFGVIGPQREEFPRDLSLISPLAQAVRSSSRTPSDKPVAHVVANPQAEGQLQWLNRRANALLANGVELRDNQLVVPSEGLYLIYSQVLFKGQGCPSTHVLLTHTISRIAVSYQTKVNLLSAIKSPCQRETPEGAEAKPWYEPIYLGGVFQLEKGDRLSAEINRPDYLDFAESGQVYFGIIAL
Chain of E-selectin (Homo sapiens) (P16581 whole entry, looked up): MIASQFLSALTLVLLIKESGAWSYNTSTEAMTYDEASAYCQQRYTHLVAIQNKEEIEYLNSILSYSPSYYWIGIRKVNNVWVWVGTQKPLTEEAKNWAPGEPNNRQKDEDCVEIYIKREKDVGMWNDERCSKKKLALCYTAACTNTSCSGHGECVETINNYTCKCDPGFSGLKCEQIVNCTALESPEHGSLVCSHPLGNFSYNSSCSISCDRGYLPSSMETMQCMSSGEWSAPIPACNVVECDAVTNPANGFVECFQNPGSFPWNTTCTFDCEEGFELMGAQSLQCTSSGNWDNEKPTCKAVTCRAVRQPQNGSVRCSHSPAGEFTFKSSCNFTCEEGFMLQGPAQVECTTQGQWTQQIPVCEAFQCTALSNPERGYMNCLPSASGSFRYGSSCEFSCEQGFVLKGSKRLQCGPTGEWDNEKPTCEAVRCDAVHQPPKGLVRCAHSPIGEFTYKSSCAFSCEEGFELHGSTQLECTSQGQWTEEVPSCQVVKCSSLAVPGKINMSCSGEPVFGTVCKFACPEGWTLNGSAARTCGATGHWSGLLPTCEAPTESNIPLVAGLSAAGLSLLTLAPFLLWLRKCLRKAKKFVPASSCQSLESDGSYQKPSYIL

COc1nc(C)nc(NC(=O)NS(=O)(=O)c2ccccc2Cl)n1
active: [2] 31.6 µM
inactive: [1] | [2] | [3] | [4] | [5] | CD40, CD40 (gene 958) [6] | [7] | [8] | [9] | [10] | [11] | [12] | [13] | [14] | [15] | [16] | CD38, CD38 (gene 952) | CD40, CD40 (gene 958) [17] | CD69, CD69 (gene 969)

CC(C)(C)c1ccc(CSc2cnn(C(C)(C)C)c(=O)c2Cl)cc1
inactive: [18] | [7] | [12] | [14] | [15]
active: [1] 6.93 µM | [2] 22.9 µM | [3] 20 µM | [4] 18.6 µM | [5] 4.28 µM | CD40, CD40 (gene 958) [6] 8.25 µM | [8] 3.16 µM | [9] 7.73 µM | [10] 20 µM | [11] 5.45 µM | [13] 9.19 µM | [16] 15.8 µM | CD38, CD38 (gene 952) 2.4 µM | CD40, CD40 (gene 958) [17] 4.43 µM | CD69, CD69 (gene 969) 1.43 µM

COc1cnc(OC)n2nc(NS(=O)(=O)c3c(OCC(F)F)cccc3C(F)(F)F)nc12
inactive: [1] | [2] | [3] | [4] | [5] | CD40, CD40 (gene 958) [6] | [7] | [8] | [9] | [10] | [11] | [12] | [13] | [14] | [15] | [16] | CD38, CD38 (gene 952) | CD40, CD40 (gene 958) [17] | CD69, CD69 (gene 969)
active: [5] 29.6 µM | [8] 0.0793 µM

OC(c1ccc(Cl)cc1)(c1cncnc1)c1ccccc1Cl (stereo unspecified)
active: CD40, CD40 (gene 958) [6] 15.8 µM | [9] 23.2 µM | [12] 4.99 µM | [15] 10.9 µM | CD38, CD38 (gene 952) 20 µM | CD40, CD40 (gene 958) [17] 13.8 µM | CD69, CD69 (gene 969) 14.2 µM
inactive: all other assays above
